Measured values: PubChem BioAssay AID1734 (Vanderbilt High Throughput Screening Facility, 2009)
The source made the active and inactive calls. How the calls were made is not given here.

What was measured:
[1] = KCC2 and NKCC1 inhibition by rubidium flux, cell-based, NKCC1 counter-screen (AID 1734); conditions: KCC2-expressing cells, NKCC1 counter-screen
[2] = molecular target: Solute carrier family 12 member 5 (Homo sapiens) (UniProt Q9H2X9); assay: as above; conditions: KCC2-expressing cells
Sequence of Solute carrier family 12 member 5 (Homo sapiens) (Q9H2X9 whole entry, looked up): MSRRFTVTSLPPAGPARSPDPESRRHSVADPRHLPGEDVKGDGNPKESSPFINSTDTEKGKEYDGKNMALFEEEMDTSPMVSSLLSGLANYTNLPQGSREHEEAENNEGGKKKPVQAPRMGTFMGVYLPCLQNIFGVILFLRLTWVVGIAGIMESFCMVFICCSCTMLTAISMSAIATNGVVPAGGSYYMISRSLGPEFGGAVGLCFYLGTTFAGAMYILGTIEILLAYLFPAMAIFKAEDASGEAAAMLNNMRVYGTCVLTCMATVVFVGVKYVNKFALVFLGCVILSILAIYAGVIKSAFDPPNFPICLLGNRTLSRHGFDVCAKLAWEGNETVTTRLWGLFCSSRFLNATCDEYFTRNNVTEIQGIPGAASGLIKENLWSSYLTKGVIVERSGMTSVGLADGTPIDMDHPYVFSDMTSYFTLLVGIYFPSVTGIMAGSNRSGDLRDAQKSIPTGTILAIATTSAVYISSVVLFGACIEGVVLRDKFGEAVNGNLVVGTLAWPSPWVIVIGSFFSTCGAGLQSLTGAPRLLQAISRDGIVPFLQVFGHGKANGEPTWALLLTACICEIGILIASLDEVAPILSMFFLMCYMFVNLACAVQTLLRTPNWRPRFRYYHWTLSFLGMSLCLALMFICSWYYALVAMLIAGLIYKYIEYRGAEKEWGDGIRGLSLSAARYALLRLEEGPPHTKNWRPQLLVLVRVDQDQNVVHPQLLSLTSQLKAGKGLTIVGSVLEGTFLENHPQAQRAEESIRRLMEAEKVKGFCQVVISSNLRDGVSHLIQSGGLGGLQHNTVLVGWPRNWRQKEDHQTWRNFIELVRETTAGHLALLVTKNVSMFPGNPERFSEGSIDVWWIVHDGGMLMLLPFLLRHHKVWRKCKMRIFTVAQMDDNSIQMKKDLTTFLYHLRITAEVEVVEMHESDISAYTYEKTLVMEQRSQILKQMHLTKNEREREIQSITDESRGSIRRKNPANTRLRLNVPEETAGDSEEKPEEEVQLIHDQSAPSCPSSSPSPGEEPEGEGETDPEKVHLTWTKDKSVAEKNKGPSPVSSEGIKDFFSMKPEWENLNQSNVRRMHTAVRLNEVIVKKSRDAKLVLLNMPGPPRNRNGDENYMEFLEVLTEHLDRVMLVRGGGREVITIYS

Structure (SMILES)	inhibition ([1]; at 5 µM) [%]	inhibition ([1]; at 50 µM) [%]	outcome [2]
O=C(CCS(=O)(=O)Cc1ccccc1)Nc1nc2c(s1)CCCC2	35.8	37.1	–
CCOc1ccc(N2C(=O)C3Sc4[nH]c(=O)sc4C(/C=C/c4ccccc4)C3C2=O)cc1 (configuration not stated)	67.4	90.8	–
Cc1cnc(NC(=O)CSc2nnc(Cc3ccccc3)o2)s1	9.9	16.8	–
O=C(NCCOc1ccccc1F)c1ccccc1SCc1ccc(F)cc1	34.2	45.8	–
Cc1ccc(-c2ccc(S(=O)(=O)NCC3CCCO3)cc2)cc1 (configuration not stated)	21.8	26.6	–
CC1Cc2ccccc2N1C(=O)c1ccc(N2CCCC2)c([N+](=O)[O-])c1 (configuration not stated)	22.9	48.5	–
CN(Cc1ccccc1)S(=O)(=O)c1ccc(Cl)c(C(=O)NCCc2ccccn2)c1	44.4	53.4	–
Cc1nc(CC(=O)Nc2nc(-c3ccccc3)cs2)cs1	35.5	38.1	–
O=C(/C=C/c1ccccc1)Nc1scc(-c2ccccc2)c1C(=O)O	25.2	72.8	–
CCCn1c(N)c(C(=O)CSc2nnc(Cc3ccccc3)o2)c(=O)n(C)c1=O	15.4	28.3	–
Cc1ccc(NC(=O)c2ccccc2NS(=O)(=O)c2ccc(Cl)s2)cc1	65.1	68.4	inactive
CC(C)c1onc(C(=O)N2CCN(Cc3ccccc3)CC2)c1[N+](=O)[O-]	6.1	15.5	–
CCc1ccc(OCCNC(=O)c2ccccc2SCc2ccc(F)cc2)cc1	45.3	47.9	inactive
O=C(Cn1cnc2c(nnn2Cc2ccc(F)cc2)c1=O)N1CCCc2ccccc21	28.1	27.7	–
O=C(Cn1cnc2c(nnn2Cc2ccccc2)c1=O)c1ccc(Cl)cc1	25.1	40.6	–
